A structure can be active in one record and inactive in another. The source made the active and inactive calls. Entries that show only a call come without a potency. Unless noted, the call rests on the fitted dose curve; in most records, active means well fitted curve in the direction sought with a large enough effect in the repeat runs; inconclusive means weak or mixed curves; inactive means no such curve, though single readings can be large; an effect the other way counts as inactive or inconclusive.
How the values were obtained:
[1] = qHTS assay to identify small molecule antagonists of the thyroid receptor (TR) signaling pathway - cell viability counter screen (AID 743064); further: nearly all actives have a fitted effect of over 50% in size; further: potency means the concentration at half of the fitted maximal effect
Method in brief: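 Rat GH3 pituitary tumor cells stably expressing two TR response elements driving luciferase were plated, rested 4 h, then dosed with library compounds and T3 (1 nM final). After 23.5 h at 37 °C, CellTiter-Fluor was added for 30 min and fluorescence recorded.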

[2] = qHTS assay to identify small molecule antagonists of the thyroid receptor (TR) signaling pathway (AID 743065); further: nearly all actives have a fitted effect of over 55% in size; further: potency means the concentration at half of the fitted maximal effect
Method in brief: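 GH3.TRE-Luc rat pituitary cells carrying two TR response elements driving luciferase were plated for 4 h, given compound plus 1 nM T3 (final), and incubated 23.5 h at 37 C. ONE-Glo luminescence measured reporter inhibition; CellTiter-Fluor fluorescence tracked cytotoxicity.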

[3] = system: thyroid hormone receptor (rat, GH3 cells); assay: qHTS assay to identify small molecule agonists of the thyroid receptor (TR) signaling pathway (AID 743066; calls by dose curve; further: potency means the concentration at half of the fitted maximal effect)
[4] = molecular target: Estrogen receptor (Homo sapiens) (UniProt P03372); assay: qHTS assay to identify small molecule antagonists of the estrogen receptor alpha (ER-alpha) signaling pathway (AID 743069; active means well fitted curve in the direction sought with a large enough effect in the signal ratio in the repeat runs, not every such curve was filed as active; inconclusive means weak or mixed curves, or effect the other way; inactive means no such curve, though single readings can be large or run the other way; the % refers to the signal ratio)
Sequence of Estrogen receptor (Homo sapiens) (P03372 whole entry, looked up): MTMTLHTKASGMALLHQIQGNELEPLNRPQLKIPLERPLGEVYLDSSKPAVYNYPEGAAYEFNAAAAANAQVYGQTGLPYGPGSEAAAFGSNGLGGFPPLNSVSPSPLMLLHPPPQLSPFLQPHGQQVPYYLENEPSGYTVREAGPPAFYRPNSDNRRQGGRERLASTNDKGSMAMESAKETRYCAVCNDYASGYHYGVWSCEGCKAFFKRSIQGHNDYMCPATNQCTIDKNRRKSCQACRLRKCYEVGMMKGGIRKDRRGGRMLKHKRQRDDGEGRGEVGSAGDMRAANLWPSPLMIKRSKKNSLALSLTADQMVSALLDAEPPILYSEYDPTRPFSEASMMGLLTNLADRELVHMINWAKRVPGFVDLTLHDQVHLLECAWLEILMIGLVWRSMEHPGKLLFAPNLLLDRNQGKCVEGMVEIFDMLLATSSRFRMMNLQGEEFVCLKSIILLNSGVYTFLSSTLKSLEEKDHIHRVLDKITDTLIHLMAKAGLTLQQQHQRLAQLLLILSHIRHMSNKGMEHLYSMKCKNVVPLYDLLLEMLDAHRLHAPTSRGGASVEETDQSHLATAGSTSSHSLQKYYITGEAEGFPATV
Method in brief: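 Screening used a UAS-driven beta-lactamase reporter integrated into HEK293 cells expressing ER-alpha, stimulated with 17beta-estradiol alongside test compounds over 18 hr at 37C; signal came from LiveBLAzer B/G FRET fluorescence.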

[5] = qHTS assay to identify small molecule antagonists of the estrogen receptor alpha (ER-alpha) signaling pathway - cell viability counter screen (AID 743074; calls by dose curve; further: nearly all actives have a fitted effect of over 45% in size)
[6] = molecular target: Estrogen receptor (Homo sapiens) (UniProt P03372); assay: qHTS assay to identify small molecule agonists of the estrogen receptor alpha (ER-alpha) signaling pathway (AID 743075; calls by dose curve; further: potency means the concentration at half of the fitted maximal effect)
[7] = molecular target: Estrogen receptor (Homo sapiens) (UniProt P03372); assay: qHTS assay to identify small molecule agonists of the estrogen receptor alpha (ER-alpha) signaling pathway using the BG1 cell line (AID 743079); further: nearly all actives have a fitted effect of over 20% in size; further: potency means the concentration at half of the fitted maximal effect
[8] = qHTS assay to identify small molecule antagonists of the estrogen receptor alpha (ER-alpha) signaling pathway using the BG1 cell line (AID 743080; calls by dose curve;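 further: BG1 cells stimulated with 17beta-estradiol alongside compound; series mostly up to about 70 µM; nearly all actives have a fitted effect of over 25% in size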)
Method in brief: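 Endogenous full-length ER-alpha in BG1-Luc-4E2 cells drives a stably integrated 4×ERE luciferase gene; compounds were tested against 17beta-estradiol over 21.5 h, with luminescence and multiplexed viability fluorescence recorded.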

[9] = qHTS assay to identify small molecule antagonists of the estrogen receptor alpha (ER-alpha) signaling pathway using the BG1 cell line - cell viability counter screen (AID 743081);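 further: compound given together with 17beta-estradiol as the ER stimulus; series mostly up to about 70 µM; nearly all actives have a fitted effect of over 45% in size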
Aromatase (Homo sapiens) = Aromatase (Homo sapiens) (UniProt P11511); assay: qHTS assay to identify aromatase inhibitors (AID 743083); further: series mostly up to about 70 µM; nearly all actives have a fitted effect of over 55% in size
Sequence of Aromatase (Homo sapiens) (P11511 whole entry, looked up): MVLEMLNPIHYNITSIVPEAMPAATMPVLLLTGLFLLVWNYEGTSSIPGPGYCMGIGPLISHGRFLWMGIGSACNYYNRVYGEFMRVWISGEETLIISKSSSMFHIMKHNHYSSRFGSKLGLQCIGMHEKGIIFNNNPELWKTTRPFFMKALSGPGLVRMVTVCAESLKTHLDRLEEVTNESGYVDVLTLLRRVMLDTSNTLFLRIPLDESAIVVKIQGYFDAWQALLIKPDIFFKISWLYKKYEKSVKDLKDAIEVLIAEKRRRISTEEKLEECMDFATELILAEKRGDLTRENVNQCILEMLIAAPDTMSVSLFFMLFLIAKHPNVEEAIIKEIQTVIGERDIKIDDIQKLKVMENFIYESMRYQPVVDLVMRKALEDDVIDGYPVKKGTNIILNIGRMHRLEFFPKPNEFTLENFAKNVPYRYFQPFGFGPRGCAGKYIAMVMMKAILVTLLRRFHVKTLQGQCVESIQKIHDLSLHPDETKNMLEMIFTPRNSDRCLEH

[10] = qHTS assay to identify aromatase inhibitors - cell viability counter screen (AID 743084);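 further: cells stimulated with testosterone during compound exposure; nearly all actives have a fitted effect of over 55% in size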
[11] = molecular target: Aryl hydrocarbon receptor (Homo sapiens) (UniProt P35869); assay: qHTS assay to identify small molecule that activate the aryl hydrocarbon receptor (AhR) signaling pathway (AID 743085); further: nearly all actives have a fitted effect of over 15% in size; further: potency means the concentration at half of the fitted maximal effect;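 on activation: HG2L7.5c1 human HepG2 liver cells with stably integrated DRE-driven firefly reporter; series mostly up to about 70 µM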
Sequence of Aryl hydrocarbon receptor (Homo sapiens) (P35869 whole entry, looked up): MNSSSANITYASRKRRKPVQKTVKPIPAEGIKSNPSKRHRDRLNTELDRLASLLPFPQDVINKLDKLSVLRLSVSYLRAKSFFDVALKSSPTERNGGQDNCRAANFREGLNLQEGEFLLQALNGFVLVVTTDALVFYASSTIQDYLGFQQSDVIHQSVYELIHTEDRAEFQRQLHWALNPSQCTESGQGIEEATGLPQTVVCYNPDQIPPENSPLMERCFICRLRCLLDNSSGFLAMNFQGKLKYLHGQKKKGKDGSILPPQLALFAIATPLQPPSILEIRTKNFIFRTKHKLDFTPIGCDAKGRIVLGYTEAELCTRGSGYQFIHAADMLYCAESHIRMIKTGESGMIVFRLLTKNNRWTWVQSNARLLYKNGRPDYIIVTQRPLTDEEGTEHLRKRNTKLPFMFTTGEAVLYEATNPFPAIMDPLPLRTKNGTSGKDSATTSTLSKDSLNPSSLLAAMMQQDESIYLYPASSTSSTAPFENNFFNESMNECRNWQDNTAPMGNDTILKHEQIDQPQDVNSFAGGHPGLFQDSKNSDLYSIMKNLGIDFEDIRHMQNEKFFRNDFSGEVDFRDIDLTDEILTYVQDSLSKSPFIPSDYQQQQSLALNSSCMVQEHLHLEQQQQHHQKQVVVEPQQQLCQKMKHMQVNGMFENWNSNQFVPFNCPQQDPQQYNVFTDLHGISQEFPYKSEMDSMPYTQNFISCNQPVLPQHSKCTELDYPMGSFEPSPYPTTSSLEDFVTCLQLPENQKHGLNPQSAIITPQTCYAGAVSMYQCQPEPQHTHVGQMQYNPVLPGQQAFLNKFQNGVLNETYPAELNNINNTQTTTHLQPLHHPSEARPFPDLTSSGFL
Method in brief: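 Compounds were tested in HepG2 hepatocellular carcinoma cells harbouring a stably integrated luciferase gene under control of 20 DREs. Increased reporter signal after 24 h treatment at 37C was taken as AhR activation.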

[12] = qHTS assay to identify small molecule that activate the aryl hydrocarbon receptor (AhR) signaling pathway - cell viability counter screen (AID 743086);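 further: HepG2 liver cells carrying the AhR DRE luciferase reporter; series mostly up to about 70 µM; nearly all actives have a fitted effect of over 45% in size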
Method in brief: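 HepG2-AhR-luc (HG2L7.5c1) cells, 4000/well, were preincubated 5 h at 37C, exposed to compound in qHTS format for 24 hr at 37C, then given CellTiter-Fluor for 30 min; viability was read as fluorescence in the reporter wells.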

[13] = molecular target: Peroxisome proliferator-activated receptor gamma (Homo sapiens) (UniProt P37231); assay: qHTS assay to identify small molecule agonists of the peroxisome proliferator-activated receptor gamma (PPARg) signaling pathway (AID 743094; active means well fitted activation curve with a large enough effect in the signal ratio in the repeat runs, not every such curve was filed as active; inconclusive means weak or mixed curves, or effect the other way; inactive means no such curve, though single readings can be large or run the other way; the % refers to the signal ratio)
Sequence of Peroxisome proliferator-activated receptor gamma (Homo sapiens) (P37231 whole entry, looked up): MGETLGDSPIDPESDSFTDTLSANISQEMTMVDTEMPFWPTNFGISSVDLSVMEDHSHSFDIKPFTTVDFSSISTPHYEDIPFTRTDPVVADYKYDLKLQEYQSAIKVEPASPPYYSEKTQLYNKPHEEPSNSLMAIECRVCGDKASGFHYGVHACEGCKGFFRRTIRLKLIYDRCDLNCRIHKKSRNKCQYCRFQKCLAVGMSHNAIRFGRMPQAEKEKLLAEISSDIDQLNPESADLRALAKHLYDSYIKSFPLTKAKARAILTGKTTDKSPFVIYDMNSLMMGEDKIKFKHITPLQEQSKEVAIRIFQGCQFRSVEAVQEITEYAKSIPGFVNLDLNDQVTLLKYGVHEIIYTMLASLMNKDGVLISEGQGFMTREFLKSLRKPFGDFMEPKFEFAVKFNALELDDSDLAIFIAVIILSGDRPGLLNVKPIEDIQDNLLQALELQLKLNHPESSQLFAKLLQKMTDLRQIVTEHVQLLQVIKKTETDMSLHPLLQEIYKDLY
Method in brief: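 HEK293H PPARg-bla cells, 5 h settle at 37C/5% CO2; compound (DMSO) 17 h, 37C; B/G FRET substrate 1 h RT; fluorescence intensity read-out. qHTS format.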

[14] = qHTS assay to identify small molecule antagonists of the peroxisome proliferator-activated receptor gamma (PPARg) signaling pathway - cell viability counter screen (AID 743194); further: nearly all actives have a fitted effect of over 55% in size
Method in brief: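 PPARg-UAS-bla HEK293H cells were plated, rested 5 h at 37 C, then treated with compounds plus rosiglitazone (50 nM final) for 17 h at 37 C; viability was then read by CellTiter-Glo luminescence after 30 min at room temperature.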

[15] = qHTS assay for small molecule agonists of the antioxidant response element (ARE) signaling pathway (AID 743202; active means well fitted activation curve with a large enough effect in the signal ratio in the repeat runs, not every such curve was filed as active; inconclusive means weak or mixed curves, or effect the other way; inactive means no such curve, though single readings can be large or run the other way; the % refers to the signal ratio; further: potency means the concentration at half of the fitted maximal effect)
Method in brief: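 Steps: seed ARE-bla HepG2 cells (2,000/well); incubate 5 h at 37 C; add compounds by pin tool; incubate 16 h at 37 C; add FRET substrate; read fluorescence after 2 h at RT.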

[16] = qHTS assay for small molecule agonists of the antioxidant response element (ARE) signaling pathway - cell viability counter screen (AID 743203; calls by dose curve; further: nearly all actives have a fitted effect of over 55% in size; further: potency means the concentration at half of the fitted maximal effect)
Method in brief: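 Luminescence read-out (CellTiter-Glo, 30 min at room temperature) measured cell viability in the same wells as the ARE beta-lactamase reporter. HepG2 ARE-bla cells were treated with compounds for 16 hrs at 37C/5% CO2.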

[17] = qHTS assay for small molecule activators of the heat shock response signaling pathway - cell viability counter screen (AID 743209); further: nearly all actives have a fitted effect of over 50% in size
Method in brief: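 HSE-bla HeLa; 1500 cells/well; overnight 37 C, 5% CO2; compound 5 h 37 C; LiveBLAzer B/G substrate 2.5 h RT; CellTiter-Glo 30 min RT; luminescence.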

[18] = qHTS assay for small molecule activators of the heat shock response signaling pathway (AID 743210; active means well fitted activation curve with a large enough effect in the signal ratio in the repeat runs, with a control signal flat, not every such curve was filed as active; inconclusive means weak or mixed curves; the % refers to the signal ratio;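 further: HeLa cells with beta-lactamase reporter driven by heat shock elements; series mostly up to about 63 µM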)
Method in brief: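 Activation of heat shock element-controlled beta-lactamase expression is measured in HeLa cells by LiveBLAzer FRET fluorescence, with compound exposure lasting 5 h at 37 C and substrate loading 2.5 h at room temperature.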

[19] = molecular target: Peroxisome proliferator-activated receptor gamma (Homo sapiens) (UniProt P37231); assay: qHTS assay to identify small molecule antagonists of the peroxisome proliferator-activated receptor gamma (PPARg) signaling pathway (AID 743191; calls by dose curve; further: nearly all actives have a fitted effect of over 30% in size; further: potency means the concentration at half of the fitted maximal effect)
Method in brief: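 GeneBLAzer PPARg UAS-bla HEK293H cells carrying a UAS-driven beta-lactamase reporter were plated at 3000 cells/well, preincubated 5 h at 37C, then given compound for 17 h at 37C; LiveBLAzer B/G FRET substrate was read after 1 h at room temperature.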

SMILES	Potency [1]	Potency [2]	Potency [3]	Potency [4]	outcome [5]	Potency [6]	Potency [7]	Potency [8]	Potency [9]	Potency (Aromatase (Homo sapiens))	Potency [10]	Potency [11]	Potency [12]	Potency [13]	Potency [14]	Potency [15]	Potency [16]	Potency [17]	outcome [18]	Potency [19]
N[C@H]1C(O)O[C@H](CO)[C@H](O)[C@@H]1O (stereo partly drawn)	inactive	inactive	inactive	inactive	inactive	inactive	inactive	inactive	inactive	inactive	inactive	inactive	inactive	inactive	inactive	inactive	inactive	inactive	inactive	–
C=CC[N+]1([C@H]2C[C@H]3[C@@H]4CC[C@H]5C[C@H](OC(C)=O)[C@@H](N6CCCCC6)C[C@]5(C)[C@H]4CC[C@]3(C)[C@H]2OC(=O)CC)CCCCC1	inactive	inactive	inactive	inactive	inactive	inactive	inactive	inactive	inactive	inactive	inactive	inactive	inactive	inactive	–	inactive	–	inactive	inactive	inactive
C=C(C)C(=O)OC(C)C	inactive	inactive	inactive	inactive	inactive	inactive	inactive	inactive	inactive	inactive	inactive	–	inactive	inactive	inactive	inactive	inactive	inactive	–	inactive
CC(=O)NCCCS(=O)(=O)O	inactive	inactive	inactive	inactive	inactive	inactive	inactive	inactive	inactive	inactive	inactive	inactive	inactive	inactive	–	26.5 µM (active)	inactive	inactive	inactive	–
CC(=O)SCc1ccco1	inactive	inactive	inactive	inactive	inactive	inactive	inactive	inactive	inactive	inactive	inactive	inactive	inactive	inactive	inactive	–	inactive	inactive	–	–
Nc1nc(N)c2nc(CNc3ccc(C(=O)N[C@@H](CCC(=O)O)C(=O)O)cc3)cnc2n1	inactive	0.0571 µM (active)	inactive	inactive	inactive	inactive	inactive	inactive	inactive	inactive	inactive	inactive	inactive	–	–	–	0.0051 µM (active)	inactive	–	–
O=C(O)COC(=O)Cc1ccccc1Nc1c(Cl)cccc1Cl	inactive	inactive	inactive	inactive	inactive	inactive	inactive	inactive	inactive	inactive	inactive	inactive	inactive	–	–	inactive	inactive	inactive	inactive	–
O=C(Nc1ccccc1)OCC(CN1CCCCC1)OC(=O)Nc1ccccc1 (stereo not drawn)	10.1 µM (active)	10.1 µM (active)	inactive	inactive	inactive	inactive	inactive	inactive	inactive	inactive	inactive	inactive	inactive	–	inactive	–	inactive	inactive	inactive	16.8 µM (active)
O=c1c2ccccc2nnn1CCl	inactive	inactive	inactive	inactive	inactive	inactive	inactive	inactive	inactive	inactive	inactive	inactive	inactive	inactive	–	–	inactive	inactive	inactive	inactive
CC(C(=O)O)c1ccc(-c2ccccc2)c(F)c1 (stereo not drawn)	inactive	inactive	inactive	inactive	inactive	inactive	4.52 µM (active) and inactive	inactive	inactive	inactive	inactive	inactive	inactive	–	inactive	–	inactive	inactive	inactive	–
Cc1ccccc1N=Nc1ccc(N=Nc2c(O)ccc3ccccc23)c(C)c1	inactive	inactive	inactive	inactive	inactive	10.7 µM [inconclusive] (active)	8.41 µM (active)	inactive	–	inactive	inactive	13.3 µM (active)	inactive	inactive	inactive	–	inactive	inactive	inactive	–
Cc1cc(NC(=O)C(=O)O)cc(C)c1Oc1ccc(O)c2c1CCC2	inactive	inactive	0.0017 µM (active)	inactive	–	inactive	38.6 µM (active)	inactive	inactive	inactive	–	–	inactive	–	–	inactive	inactive	inactive	inactive	–
C1CCC2OC2C1 (stereo not drawn)	inactive	inactive	inactive	inactive	inactive	inactive	–	inactive	inactive	inactive	inactive	–	inactive	inactive	–	–	inactive	inactive	inactive	–
C1=Cc2ccccc2C1	inactive	inactive	inactive	inactive	inactive	inactive	–	inactive	inactive	inactive	inactive	–	inactive	inactive	inactive	inactive	inactive	inactive	inactive	–
